Where “and” joins values, the source holds several entries; their conditions need not be identical. Identical values can stand only once. About 2,000 (36%) of roughly 5,500 compounds were called active. Roughly 18% stayed inconclusive and do not appear here. Rule as the data show it: active = normalized growth mostly below about 0.91 (no sharp cut-off); inconclusive = no clear call, values can overlap the other calls; inactive = mostly above about 0.92. Some of the results follow.
Experiment: chemical genetic growth profiling, strain panel (AID 1159580);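 also: tested at 20 µM; growth read once vehicle control cultures reached saturation at 30 °C; 1 = growth at the plate median or of vehicle wells; lower values mean less growth of the strain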
Conditions: S. cerevisiae deletion strains, growth OD

Measured: normalized growth

CC(C)c1ccc2c(c1)CCC1[C@](C)(CN)CCC[C@]21C (stereo partly specified)
inactive: locus YAL030W, strain snc1, stronger effect = lower value 1.01 | locus YBL061C, strain skt5, stronger effect = lower value 1.01 | locus YBR009C, strain hhf1, stronger effect = lower value 0.927 | locus YBR023C, strain chs3, stronger effect = lower value 0.947 | locus YBR171W, strain sec66, stronger effect = lower value 1.02 | locus YBR229C, strain ROT2, stronger effect = lower value 0.925 | locus YBR231C, strain swc5, stronger effect = lower value 0.974 | locus YBR279W, strain paf1, stronger effect = lower value 0.976 | locus YCL011C, strain gbp2, stronger effect = lower value 0.942 | locus YCL016C, strain dcc1, stronger effect = lower value 0.952 | locus YCL061C, strain MRC1, stronger effect = lower value 0.983 | locus YCL069W, strain vba3, stronger effect = lower value 1 | locus YCR088W, strain abp1, stronger effect = lower value 1.01 | locus YDL005C, strain med2, stronger effect = lower value 1.03 | locus YDL040C, strain nat1, stronger effect = lower value 1.01 | locus YDR001C, strain nth1, stronger effect = lower value 1.02 | locus YDR137W, strain rgp1, stronger effect = lower value 1.03 | locus YDR159W, strain sac3, stronger effect = lower value 1.02 | locus YDR195W, strain ref2 1.1 | locus YDR297W, strain sur2, stronger effect = lower value 0.992 | locus YDR334W, strain swr1, stronger effect = lower value 1.01 | locus YDR335W, strain msn5, stronger effect = lower value 0.969 | locus YEL003W, strain gim4, stronger effect = lower value 0.927 | locus YEL037C, strain rad23, stronger effect = lower value 1.01 | locus YEL061C, strain CIN8 (second series), stronger effect = lower value 1.01 | locus YER015W, strain faa2, stronger effect = lower value 0.951 | locus YER016W, strain bim1, stronger effect = lower value 1.02 | locus YER111C, strain swi4, stronger effect = lower value 1.03 | locus YGL167C, strain pmr1, stronger effect = lower value 1.01 | locus YGL173C, strain kem1, stronger effect = lower value 0.971 | locus YGL227W, strain vid30, stronger effect = lower value 1.02 | locus YGL240W, strain doc1, stronger effect = lower value 0.959 | locus YGL253W, strain hxk2, stronger effect = lower value 0.973 | locus YHR013C, strain ard1, stronger effect = lower value 0.886 | locus YHR027C, strain rpn1, stronger effect = lower value 1.02 | locus YHR079C, strain IRE1, stronger effect = lower value 0.964 | locus YHR094C, strain hxt1, stronger effect = lower value 0.949 | locus YHR142W, strain chs7, stronger effect = lower value 0.89 | locus YIL125W, strain kgd1, stronger effect = lower value 0.961 | locus YJL092W, strain hpr5, stronger effect = lower value 0.991 | locus YJL095W, strain BCK1 (second series), stronger effect = lower value 0.995 | locus YJL115W, strain asf1, stronger effect = lower value 1.01 | locus YJL129C, strain trk1, stronger effect = lower value 0.954 | locus YJL134W, strain LCB3, stronger effect = lower value 0.987 | locus YJL154C, strain vps35, stronger effect = lower value 1.02 | locus YJL164C, strain tpk1, stronger effect = lower value 0.931 | locus YJR066W, strain TOR1, stronger effect = lower value 0.919
0.108 (active) and 0.995 (inactive): locus YJL095W, strain BCK1, stronger effect = lower value
0.183 (active) and 0.967 (inactive): locus YHR030C, strain SLT2, stronger effect = lower value
active: locus YAL013W, strain DEP1, stronger effect = lower value 0.598 | locus YAL021C, strain ccr4, stronger effect = lower value 0.819 | locus YAL026C, strain drs2, stronger effect = lower value 0.0819 | locus YBR021W, strain FUR4, stronger effect = lower value 0.392 | locus YCL029C, strain bik1, stronger effect = lower value 0.652 | locus YDL035C, strain GPR1, stronger effect = lower value 0.253 | locus YDL074C, strain BRE1, stronger effect = lower value 0.45 | locus YDL101C, strain DUN1, stronger effect = lower value 0.199 | locus YDL134C, strain PPH21, stronger effect = lower value 0.486 | locus YDL185W, strain tfp1, stronger effect = lower value 0.88 | locus YDL192W, strain arf1, stronger effect = lower value 0.0814 | locus YDR069C, strain doa4, stronger effect = lower value 0.839 | locus YDR101C, strain arx1, stronger effect = lower value 0.13 | locus YDR150W, strain NUM1, stronger effect = lower value 0.786 | locus YDR162C, strain NBP2, stronger effect = lower value 0.0633 | locus YDR318W, strain mcm21, stronger effect = lower value 0.457 | locus YDR388W, stronger effect = lower value 0.284 | locus YDR392W, strain spt3, stronger effect = lower value 0.5 | locus YDR502C, strain sam2, stronger effect = lower value 0.0848 | locus YEL061C, strain CIN8, stronger effect = lower value 0.65 | locus YER110C, stronger effect = lower value 0.684 | locus YER155C, strain BEM2 (second series), stronger effect = lower value 0.367 | locus YER167W, strain BCK2, stronger effect = lower value 0.661 | locus YFR010W, strain ubp6, stronger effect = lower value 0.811 | locus YGL078C, strain dbp3, stronger effect = lower value 0.906 | locus YGL086W, strain mad1, stronger effect = lower value 0.167 | locus YGL248W, strain PDE1, stronger effect = lower value 0.368 | locus YGR078C, strain PAC10, stronger effect = lower value 0.334 | locus YGR135W, strain pre9, stronger effect = lower value 0.117 | locus YGR229C, strain SMI1, stronger effect = lower value 0.0707 | locus YGR252W, strain gcn5, stronger effect = lower value 0.174 | locus YHR079C, strain IRE1 (second series), stronger effect = lower value 0.646 | locus YHR129C, strain ARP1, stronger effect = lower value 0.701 | locus YHR200W, strain rpn10, stronger effect = lower value 0.162 | locus YIL066C, strain RNR3, stronger effect = lower value 0.34 | locus YIL073C, strain SPO22, stronger effect = lower value 0.147 | locus YIR030C, strain dcg1, stronger effect = lower value 0.19 | locus YJL166W, strain qcr8, stronger effect = lower value 0.894 | locus YJL168C, strain set2, stronger effect = lower value 0.714 | locus YJL187C, strain SWE1 (second series), stronger effect = lower value 0.243 | locus YJR043C, strain POL32, stronger effect = lower value 0.635 | locus YJR075W, strain HOC1, stronger effect = lower value 0.392
